PubChem BioAssay (NCATS)
“And” between values parts separate entries of the source, which are not always exact repeats. Identical values can stand only once. Records with an inconclusive call do not appear. A call without a number means that no potency is given here. The source made the active and inactive calls. Calls follow the shape of the dose curve; as a rule, active = well fitted curve in the direction sought with a large enough effect; inconclusive = small, poorly fitted or top-dose-only effect, or another doubt; inactive = no such curve, though single readings can be large; an effect the other way counts as inactive or inconclusive.

Legend:
[1] = target: Calcium and integrin-binding protein 1 (Homo sapiens) (UniProt Q99828); test: Primary qHTS for Identification of Calcium Integrin Binding Protein 1 (CIB1) Competitor (AID 1508620); details: CIB1-GST / FITC-alphaIIb peptide fluorescence polarization; series mostly up to 57.7 µM;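 also: GST tagged CIB1 binding a fluorescein labelled alphaIIb integrin peptide tracer; top concentration of the series differs between compounds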
How it was run: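 Fluorescence polarization competition: CIB1-GST (1 uM final) preincubated with compound 15 min at room temperature, then FITC-labeled alphaIIb peptide (100 nM final) added for another 15 min. Polarization read at Ex 480/Em 540.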

[2] = Counterscreen qHTS for small molecule stabilizers of the endoplasmic reticulum resident proteome: GLuc-NoTag assay (AID 1508627); details: Gaussia luciferase NoTag secretion counterscreen, luminescence; thapsigargin 100 nM for final 4 h; also: potency is read from the fitted curve at half-maximal effect
How it was run: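 SH-SY5Y cells stably expressing constitutively secreted GLuc (no SERCaMP tag) were pre-incubated 5 h, treated with compound for 19 h, then 100 nM thapsigargin for 4 h at 37C; medium GLuc read by coelenterazine luminescence.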

[3] = Confirmatory qHTS for small molecule stabilizers of the endoplasmic reticulum resident proteome: Secreted ER Calcium Modulated Protein (SERCaMP) assay (AID 1508628); details: SERCaMP secreted luciferase ER calcium/proteostasis reporter; series mostly up to 76.3 µM;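 also: SH-SY5Y cells given compound 16 h then thapsigargin 100 nM for 4 h; nearly all actives have a fitted effect of over 40% in size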
How it was run: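 We seeded SH-SY5Y-GLuc-SERCaMP cells, added compounds (three concentrations in the primary run, eleven up to 76.6 uM in confirmation), incubated 16 h, depleted ER calcium with thapsigargin, and read luciferase 4 h later.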

Sequence of Calcium and integrin-binding protein 1 (Homo sapiens) (Q99828 whole entry, looked up): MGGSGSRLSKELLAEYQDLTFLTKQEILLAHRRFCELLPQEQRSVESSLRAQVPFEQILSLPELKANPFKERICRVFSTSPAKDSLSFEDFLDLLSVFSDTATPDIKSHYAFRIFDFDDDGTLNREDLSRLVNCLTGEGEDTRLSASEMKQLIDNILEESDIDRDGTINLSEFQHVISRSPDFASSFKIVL

For `CC1CC(=O)C2=C(O1)OC1(C)CCC3C(C)(C)C=CC(=O)C3(C)C1C2` (centres undefined), the Potency [1] was “inactive”.

In the case of `CC(=O)N1c2ccccc2C2(O)CC3C(=O)NC(CC(C)C)C(=O)N3C12` (centres undefined), the Potency [1] is reported as “inactive”.

In the case of `COC(=O)c1cc(CN2CCN(C(=N)N)CC2)cc(C(=O)N2CCN(C(=O)c3ccc(C(=N)N)cc3)CC2)c1`, the Potency [1] is reported as “inactive”.

With `C[C@@H]1C(=O)O[C@H]2CC34[C@H]5C[C@@H](C(C)(C)C)C36[C@@H](OC(=O)[C@@H]6O)O[C@@]4(C(=O)O5)[C@]21O` (some centres undefined) the Potency [1] was “inactive”.

With `CC1(C)C(=O)C(C)(C)c2cc(C(=O)Nc3ccc(C(=O)O)cc3)ccc21` the Potency [1] was “inactive”.

For `FC(F)(F)c1cc(C(F)(F)F)c2ccc3nc(-c4nnco4)cn3c2n1`, the Potency [1] was “inactive”.

With `CCCCNC(=O)[C@@H]1Cc2ccccc2N1C(=O)[C@@H](N)CC` the Potency [1] was “inactive”.

For `COC(=O)[C@@]1(C)CC[C@]2(C(=O)O[C@@H]3O[C@H](CO)[C@@H](O)[C@H](O)[C@H]3O)CC[C@]3(C)C(=CCC4[C@@]5(C)CC[C@H](O[C@@H]6O[C@H](C(=O)O)[C@@H](O)[C@H](O)[C@H]6O)C(C)(C)C5CC[C@]43C)[C@@H]2C1` (some centres undefined), the Potency [1] was “inactive”.

With `O=C(c1ccc(C#Cc2cccc(F)c2)cn1)N1CC2CC2C1` (centres undefined) the Potency [1] was “inactive”.

In the case of `C=C1[C@H]2[C@H](O[C@@H]3O[C@H](COC(=O)/C=C/c4cc(OC)c(O)c(OC)c4)[C@@H](O)[C@H](O)[C@H]3O)OC=C(C(=O)O)[C@H]2C[C@@H]1O`, the Potency [1] is reported as “inactive”.

For `COC(=O)C1=C(C)NC(C)=C(C(=O)OCCCN2CCC(c3ccccc3)(c3ccccc3)CC2)[C@H]1c1cccc([N+](=O)[O-])c1`, the Potency [2] was 39.8 µM (active) and 44.7 µM (active) and the outcome [3] was “inactive”.

In the case of `O=C(O)C[C@H](O)C[C@H](O)/C=C/c1c(C2CC2)nc2ccccc2c1-c1ccc(F)cc1`, the Potency [1] is reported as “inactive”.

For `COc1cc(C)c(C(=O)O[C@H]2[C@@H](O)[C@H](n3ccc(=O)[nH]c3=O)O[C@@H]2CO)c(OC)c1`, the Potency [1] was “inactive”.

For `COC1(CC(C)C)NC(=O)C(O)(Cc2ccccc2)NC1=O` (centres undefined), the Potency [1] was “inactive”.

With `O=C(O)[C@H]1CCCC[C@H]1C(=O)N1CCc2ccccc2[C@H]1CN1C(=O)c2ccccc2C1=O` the Potency [1] was “inactive”.

In the case of `Cc1nn(C)c(COc2ccc(N3CCN(S(=O)(=O)N(C)C)CC3)cc2)c1-c1cccc2c(CCCOc3cccc4ccccc34)c(C(=O)O)n(CCN3CCOCC3)c12`, the Potency [1] is reported as “inactive”.

For `CC(=O)NCCCCn1c2c(c3ccccc31)C(=O)NCC2`, the Potency [1] was “inactive”.

For `C=C1[C@@H]2[C@H]3OC(=O)C(=C)[C@@H]3CC[C@@](C)(O)[C@@H]2C[C@@H]1O[C@@H]1O[C@H](CO)[C@@H](O)[C@H](O)[C@H]1O`, the Potency [1] was “inactive”.

With `CN(NC(=O)CC(=O)NN(C)C(=S)c1ccccc1)C(=S)c1ccccc1` the Potency [1] was “inactive”.

For `Cc1c(CN(C)C(=O)/C=C/c2cnc3c(c2)CCC(=O)N3)oc2ccccc12`, the Potency [1] was “inactive”.

For `C/C=C(\C)C(=O)O[C@H]1[C@H](O)[C@]2(COC(C)=O)[C@H](O)C[C@]3(C)C(=CCC4[C@@]5(C)CC[C@H](O[C@@H]6O[C@H](C(=O)O)[C@@H](O[C@@H]7O[C@H](CO)[C@@H](O)[C@H](O)[C@H]7O)[C@H](O)[C@H]6O[C@@H]6O[C@H](CO)[C@@H](O)[C@H](O)[C@H]6O)[C@](C)(CO)C5CC[C@]43C)[C@@H]2CC1(C)C` (some centres undefined), the Potency [1] was “inactive”.

With `C(#Cc1cccc(CN2CCOCC2)c1)CCN1CCCCC1` the Potency [1] was “inactive”.

For `COc1c(C)c(C(=O)c2ccc(N)c(C(=O)O)c2)n2ccccc12`, the Potency [1] was “inactive”.

In the case of `CC(CCC1(O)OC2CC3C4CCC5CC(O[C@@H]6O[C@H](CO)[C@@H](O)[C@H](O)[C@H]6O[C@@H]6OC[C@@H](O)[C@H](O)[C@H]6O)C(O)CC5(C)C4CCC3(C)C2C1C)CO[C@@H]1O[C@H](CO)[C@@H](O)[C@H](O)[C@H]1O` (some centres undefined), the Potency [1] is reported as “inactive”.

With `CC(C)CC(=O)OC[C@H]1O[C@@](COC(=O)CC(C)C)(O[C@H]2O[C@H](CO)[C@@H](O)[C@H](O)[C@H]2OC(=O)CC(C)C)[C@@H](OC(=O)CC(C)C)[C@@H]1O` the Potency [1] was “inactive”.

In the case of `COc1cc(N2CCC(O)CC2)ccc1Nc1cc(Nc2ccccc2S(=O)(=O)C(C)C)c2cc[nH]c2n1`, the Potency [1] is reported as “inactive”.

In the case of `COc1cc([C@H]2OC[C@]3(OC(C)=O)[C@@H](c4ccc(O[C@@H]5O[C@H](CO)[C@@H](O)[C@H](O)[C@H]5O)c(OC)c4)OC[C@H]23)ccc1O`, the Potency [1] is reported as “inactive”.

With `COc1cc(/C=C/c2cc(O)cc(O[C@@H]3O[C@H](CO)[C@@H](O)[C@H](O)[C@H]3O)c2)ccc1O` the Potency [1] was “inactive”.
